Among the data in PubChem BioAssay (Tox21) are Potency and outcome values, retold here.

Test [1] in a line: qHTS RealTime-Glo MT Cell Viability Assay in HEK293 cells - 0 hour (AID 1224880). Note: top concentration of the series differs between compounds; nearly all actives have a fitted effect of over 45% in size. The gist of the method: (§1)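 Kinetic, non-lysing viability readout. Seed HEK293 (600/well) with reagent, incubate 5 h at 37 C/5% CO2, pin 23 nL compound in DMSO, incubate at 37 C, read luminescence at 0, 8, 16, 24, 32, 40 h.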
(In general: Quantitative high-throughput screening tests each substance at several concentrations.)

The nature of test [2]: A CellTox Green Cytotoxicity Assay to monitor cytotoxicity in HEK293 cells - 32 hour (AID 1224881). Note: nearly all actives have a fitted effect of over 40% in size. Note: potency is the fitted concentration of half-maximal effect. Summed up: (§2)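 Real-time, in one plate: 600 HEK293 cells/well with dead-cell DNA dye, pinned compound after 5 h, 37 C incubation over 40 h; viable cells give no appreciable fluorescence.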
The nature of test [3]: A CellTox Green Cytotoxicity Assay to monitor cytotoxicity in HepG2 cells - 0 hour (AID 1224882). Note: nearly all actives have a fitted effect of over 35% in size. Note: potency is the fitted concentration of half-maximal effect. Summed up:
(§3)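 Cytotoxicity was tracked as dead-cell DNA fluorescence in HepG2 cells treated with test compounds at 37 C; each time-point value comes from one kinetic series spanning 0, 8, 16, 24, 32 and 40 h.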

A short description of test [4]: A CellTox Green Cytotoxicity Assay to monitor cytotoxicity in HepG2 cells - 32 hour (AID 1224883). Note: nearly all actives have a fitted effect of over 50% in size. Note: potency is the fitted concentration of half-maximal effect. Summed up: as §3
The nature of test [5]: A CellTox Green Cytotoxicity Assay to monitor cytotoxicity in HEK293 cells - 8 hour (AID 1224884). Note: nearly all actives have a fitted effect of over 35% in size. Note: potency is the fitted concentration of half-maximal effect. Summed up: as §2
The nature of test [6]: qHTS RealTime-Glo MT Cell Viability Assay in HepG2 cells - 16 hour (AID 1224885). Note: nearly all actives have a fitted effect of over 50% in size. Summed up: (§4)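 Viability was tracked continuously by NanoLuc luminescence from prosubstrate reduced by living HepG2 cells, at successive time points over 40 h of compound exposure. Cells with reagent were preincubated 5 h at 37 °C before compound addition.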
Test [7] is described as follows: qHTS RealTime-Glo MT Cell Viability Assay in HEK293 cells - 8 hour (AID 1224887). Note: top concentration of the series differs between compounds; nearly all actives have a fitted effect of over 50% in size. Summed up: as §1
Test [8] in a line: A CellTox Green Cytotoxicity Assay to monitor cytotoxicity in HEK293 cells - 16 hour (AID 1224888). Note: nearly all actives have a fitted effect of over 35% in size. Note: potency is the fitted concentration of half-maximal effect. The gist of the method:
as §2

A short description of test [9]: qHTS RealTime-Glo MT Cell Viability Assay in HepG2 cells - 0 hour (AID 1224889). Note: nearly all actives have a fitted effect of over 50% in size. The gist of the method:
as §4

Test [10] in a line: A CellTox Green Cytotoxicity Assay to monitor cytotoxicity in HepG2 cells - 8 hour (AID 1224890). Note: nearly all actives have a fitted effect of over 45% in size. Note: potency is the fitted concentration of half-maximal effect. The gist of the method: as §3
The nature of test [11]: qHTS assay to identify small molecule antagonists of the estrogen receptor alpha (ER-alpha) signaling pathway using the BG1 cell line in the presence of 0.1 nM 17-beta-estradiol - cell viability counter screen (AID 1259241). Note: nearly all actives have a fitted effect of over 40% in size. The gist of the method: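 In this screen, hormone-deprived VM7Luc4E2 cells were seeded at 4,000 per well, dosed with compound and 0.1 nM estradiol final, and incubated 22 hr at 37C and 5% CO2; fluorogenic live-cell protease signal reported viability.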

Test [12] is described as follows: qHTS assay to identify small molecule antagonists of the androgen receptor (AR) signaling pathway using the MDA cell line in the presence of 0.5 nM R1881 - cell viability counter screen (AID 1259242). Note: nearly all actives have a fitted effect of over 45% in size. The gist of the method:
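Cells seeded at 3,000/well and allowed 5 hr at 37C, 0% CO2 before compound transfer and R1881 (0.5 nM final) addition; 16 hr later, live-cell protease fluorescence indicated cytotoxicity.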

Test [13] concerns the target Estrogen receptor (Homo sapiens) (UniProt P03372). The experiment in a line: qHTS assay to identify small molecule antagonists of the estrogen receptor alpha (ER-alpha) signaling pathway using the BG1 cell line in the presence of 0.1 nM 17-beta-estradiol (AID 1259244). Note: nearly all actives have a fitted effect of over 50% in size. Summed up:
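Luciferase signal from VM7Luc4E2 ERE-reporter cells, co-dosed with test compound and 0.1 nM final 17beta-estradiol for 22 h, read with ONE-Glo.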

A short description of test [14]: qHTS assay to identify small molecule phospholipidosis (PLD) inducers (AID 1259344; active = well fitted curve in the direction sought with a large enough effect; an effect the other way counts as inactive or inconclusive). Summed up:
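Read-out is LipidTOX Red fluorescence (ex 595/em 615) imaged in HepG2 cells after 24 h compound exposure at 37 C, with Hoechst nuclear counterstain (ex 352/em 461) allowing per-cell normalisation.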

The nature of test [15]: qHTS assay to identify small molecule HDAC inhibitors - cell viability counter screen (AID 1259365). The gist of the method: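 Measured quantity is CellTiter-Glo luminescence from wild-type HCT-116 cells after compound incubation of 2hr at 37C, 5% CO2; reagent developed 30min at room temperature.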
Test [16] in a line: qHTS assay to identify small molecule antagonists of the sonic hedgehog signaling (Shh) pathway - cell viability counter screen (AID 1259367). Note: nearly all actives have a fitted effect of over 55% in size. The gist of the method:
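Fluorescence read-out (CellTiter-Fluor, 1 hr at 37C) taken after 23 hr compound treatment of 3T3 Gli1-Luc cells stimulated with conditioned medium. Cells were seeded at 2,000 per well and pre-incubated 4 hr.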

The nature of test [17]: qHTS RealTime-Glo MT Cell Viability Assay in HEK293 cells - 24 hour (AID 1224886). Note: nearly all actives have a fitted effect of over 50% in size. Note: potency is the fitted concentration of half-maximal effect. Summed up:
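Viability tracked continuously by luminescence as live cells reduce a prosubstrate for NanoLuc; HEK293 cells preincubated 5 h, compound-treated at 37 C, and read at 0, 8, 16, 24, 32 and 40 h.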

The nature of test [18]: qHTS assay to identify small molecule HDAC inhibitors (AID 1259364).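 Note: wild-type HCT-116 cells with endogenous class I/II HDAC activity; top concentration of the series differs between compounds; nearly all actives have a fitted effect of over 45% in size.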 The gist of the method: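 HCT-116 wt cells, 1,500/well, overnight attach. Compounds (DMSO) 2 h, 37 °C. HDAC-Glo I/II, 30 min RT. Luminescence.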
The nature of test [19]: qHTS assay to identify small molecule agonists of the sonic hedgehog signaling (Shh) pathway - cell viability counter screen (AID 1259366). Note: nearly all actives have a fitted effect of over 50% in size. Summed up:
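In quantitative high-throughput format, 3T3 Gli1-Luc cells were exposed to compounds for 24hr and multiplexed for viability using CellTiter-Fluor, incubated 1hr at 37C before the fluorescence read.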

In test [20] the target is Androgen receptor (Homo sapiens) (UniProt P10275). The experiment in a line: qHTS assay to identify small molecule antagonists of the androgen receptor (AR) signaling pathway using the MDA cell line in the presence of 0.5 nM R1881 (AID 1259243). Note: nearly all actives have a fitted effect of over 50% in size. Summed up: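 Luminescence from an AR/GR-responsive MMTV-luciferase construct in MDA-kb2 breast carcinoma cells, read 30 min after ONE-Glo, following 16 hr co-treatment with compounds and 0.5 nM R1881.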

Values without a mark were called inactive. Inconclusive results are not listed. Calls of active or inactive are those of the source. Unless noted, calls come from the whole dose curve; as a rule, active = well fitted curve in the direction sought with a large enough effect in the repeat runs; inconclusive = weak or mixed curves; inactive = no such curve, though single readings can be large; an effect the other way counts as inactive or inconclusive.

Chain of Estrogen receptor (Homo sapiens) (P03372 whole entry, looked up): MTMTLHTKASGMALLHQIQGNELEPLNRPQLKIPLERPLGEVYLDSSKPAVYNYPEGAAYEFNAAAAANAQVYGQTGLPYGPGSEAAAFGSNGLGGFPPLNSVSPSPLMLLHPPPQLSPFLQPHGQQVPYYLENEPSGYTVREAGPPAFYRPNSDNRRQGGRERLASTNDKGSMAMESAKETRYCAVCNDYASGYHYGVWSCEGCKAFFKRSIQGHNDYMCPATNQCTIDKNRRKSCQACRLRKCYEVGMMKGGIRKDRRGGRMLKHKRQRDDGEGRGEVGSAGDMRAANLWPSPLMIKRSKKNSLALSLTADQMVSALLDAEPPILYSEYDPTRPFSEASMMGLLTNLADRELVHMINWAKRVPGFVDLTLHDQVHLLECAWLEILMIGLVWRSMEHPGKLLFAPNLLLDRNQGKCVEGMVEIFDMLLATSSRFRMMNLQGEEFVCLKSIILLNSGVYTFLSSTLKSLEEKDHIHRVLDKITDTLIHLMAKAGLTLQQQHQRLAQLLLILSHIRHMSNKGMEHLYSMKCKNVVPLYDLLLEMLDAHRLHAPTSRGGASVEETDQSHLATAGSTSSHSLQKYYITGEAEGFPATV
Chain of Androgen receptor (Homo sapiens) (P10275 whole entry, looked up): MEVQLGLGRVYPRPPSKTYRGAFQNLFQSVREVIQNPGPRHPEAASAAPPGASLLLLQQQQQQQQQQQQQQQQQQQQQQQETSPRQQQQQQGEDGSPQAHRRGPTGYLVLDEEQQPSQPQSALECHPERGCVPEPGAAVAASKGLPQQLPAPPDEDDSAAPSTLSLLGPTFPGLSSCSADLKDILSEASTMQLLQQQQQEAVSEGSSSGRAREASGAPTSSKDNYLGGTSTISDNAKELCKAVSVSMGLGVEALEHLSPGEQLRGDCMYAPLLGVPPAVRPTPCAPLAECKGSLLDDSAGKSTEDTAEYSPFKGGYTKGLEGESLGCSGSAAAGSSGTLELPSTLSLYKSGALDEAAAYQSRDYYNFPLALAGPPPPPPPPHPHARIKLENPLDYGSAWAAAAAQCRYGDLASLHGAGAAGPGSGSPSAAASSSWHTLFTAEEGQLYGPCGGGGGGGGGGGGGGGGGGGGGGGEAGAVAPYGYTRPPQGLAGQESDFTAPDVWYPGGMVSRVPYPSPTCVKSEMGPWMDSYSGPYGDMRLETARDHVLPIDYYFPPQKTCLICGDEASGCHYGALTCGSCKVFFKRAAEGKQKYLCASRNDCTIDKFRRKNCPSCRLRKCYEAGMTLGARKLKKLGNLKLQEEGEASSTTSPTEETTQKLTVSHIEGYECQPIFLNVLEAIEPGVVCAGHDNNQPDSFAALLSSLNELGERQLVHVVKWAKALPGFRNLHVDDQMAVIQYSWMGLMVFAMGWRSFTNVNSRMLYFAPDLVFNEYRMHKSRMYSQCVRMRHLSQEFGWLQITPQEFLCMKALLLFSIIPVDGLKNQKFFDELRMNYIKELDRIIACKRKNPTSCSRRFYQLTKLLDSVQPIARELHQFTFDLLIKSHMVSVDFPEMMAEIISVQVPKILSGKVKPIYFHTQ

For the molecule `Nc1ccc(C(=O)Oc2ccccc2)c(O)c1`, the Potency result in [1], in test [2], in test [3], in test [4], in test [5] and in [7] was “inactive” throughout. Further, the Potency entry in [8], in test [9], in test [10], in [11], in [12] and in [13] was “inactive” in each case. For the same molecule, the Potency entry in test [14] and in [16] was “inactive” in each case. For the same molecule, the outcome in [6] and in [15] was inactive.
As for `CC(=O)c1cccnc1`, the Potency result in test [1], in test [2], in test [3], in test [4], in [5] and in [17] was “inactive” throughout. In addition, the Potency result in test [7], in [8], in [10], in test [11], in [12] and in [13] was “inactive” each time. The Potency entry in test [18], in [19] and in test [16] was “inactive” in each case. In addition, the molecule was called inactive in test [6] and in test [15].
For `CC(C(=O)O)c1ccc2c(c1)Cc1cccnc1O2` (configuration not stated), the Potency entry in test [1], in test [2], in [3], in test [4], in [5] and in test [7] was “inactive” throughout. Also, the Potency entry in test [8], in [9], in [10], in [11], in [12] and in test [20] was “inactive” each time. For the same molecule, the Potency entry in test [14], in [18] and in test [16] was “inactive” throughout. For the same molecule, in [6], the molecule was called inactive.
With `O=C(O)c1cccnc1Nc1cccc(C(F)(F)F)c1`, the Potency entry in test [1], in [2], in [3], in [4], in test [5] and in test [7] was “inactive” each time. Besides, the Potency result in test [8], in test [9], in [10], in test [11], in [12] and in test [13] was “inactive” in each case. In addition, the Potency entry in [14], in [19] and in [16] was “inactive” each time. Besides, the call in test [6] and in [15] was inactive.
For the molecule `NC(=O)c1ccccc1C(N)=O`, the Potency result in test [1], in [12], in [20], in test [13], in [18] and in [19] was “inactive” in each case. Also, the Potency result in test [16] is “inactive”. Further, the Potency was 49.2 µM (active) in [2]; 49.2 µM (active) in test [3]; 55.2 µM (active) in test [4]; 49.2 µM (active) in test [5]; 34.8 µM (active) in test [17]; 49.2 µM (active) in [8]. Also, the Potency in test [10] was 49.2 µM (active). The call in [6] and in test [15] was inactive.
In the case of `O=C(O)COCC(=O)O`, the Potency entry in test [1], in [2], in [3], in test [4], in test [5] and in test [17] was “inactive” throughout. Further, the Potency entry in test [7], in test [8], in test [10], in test [11], in [12] and in test [18] was “inactive” in each case. In addition, the Potency result in test [19] and in test [16] was “inactive” each time. The result in [6] and in [15] was inactive.
As to `Clc1cc(Cl)c2c(c1)N=C1CCCCCN1C2`, the Potency result in test [1], in test [2], in test [3], in test [4], in test [5] and in test [8] was “inactive” throughout. In addition, the Potency result in test [9], in test [10], in [11], in test [12], in [13] and in test [19] was “inactive” throughout. Moreover, the Potency result in [16] was “inactive”. Besides, the call in [6] and in [15] was inactive. The Potency in [17] was 19 µM (active).
For the molecule `CC(Cc1ccccc1)(NC(=O)CN)c1ccccc1` (configuration not stated), the Potency entry in test [1], in test [2], in test [3], in test [4], in test [5] and in [7] was “inactive” throughout. For the same molecule, the Potency result in test [8], in test [9], in [10], in [11], in test [12] and in test [13] was “inactive” each time. Also, the Potency entry in test [14], in [18], in test [19] and in test [16] was “inactive” each time. Also, the molecule was called inactive in test [6] and in test [15].
